Records with an inconclusive call do not appear. Values without a mark were called inactive. Calls of active or inactive are those of the source. Calls follow the shape of the dose curve; as a rule, active = well fitted activation curve with a large enough effect; inconclusive = small, poorly fitted or top-dose-only effect; inactive = flat fitted curve, though single readings scatter.
experiment: Parental Cell Counter Screen for Stat Signaling Pathway Assay; settings: ME-180 (cervical carcinoma) parental cells, blue fluorescence artefact counter-screen; series mostly up to 38.3 µM; activity (fluorescence increase): at the top concentration
Text: NIH Molecular Libraries Screening Centers Network [MLSCN] NIH Chemical Genomics Center [NCGC] MLSCN Grant: None NCGC Assay Overview: This assay is a counter screen for the Stat signaling pathway assay (PubChem AID 446). The Stat assay is cell-based and measures Interleukin 6 (IL-6) mediated modulation of a beta-lactamase reporter gene controlled by a STAT inducible element (SIE-bla cells, Invitrogen). IL-6 is a cytokine that signals via the JAK/STAT pathway and is implicated in cancer and inflammation. […] Compounds active in the parental ME-180 cells are likely fluorescent.
NCGC Assay Protocol Summary: Cells were trypsinized, washed in assay medium (AM, OPTI MEM with 0.5% fetal bovine serum, 0.1 mM nonessential amino acids, 1 mM sodium pyruvate, 10mM HEPES pH 7.3, 100U/ml penicillin, and 100 ug/ml streptomycin) and suspended at […] in AM. Approximately 2500 cells in 5 uL/well was dispensed into 1536-well plates and the cells were incubated overnight at 37 C. 23 nL of compound were delivered by a pin tool and 1 uL of IL-6 (40 pM final concentration in AM) was added. After plates were incubated at 37 C for 5 hrs, 1uL of detector mix (LiveBLAzerTM, Invitrogen) was added, the plates incubated at room temperature for 2.5 hrs, and fluorescence intensity at 460 and 530 nm emissions was measured at 405 nm excitation by an Envision (Perkin Elmer).

Row | SMILES | activity (fluorescence increase) | Potency
1 | COc1ccc2[nH]c3c(N4CCN(Cc5ccc6c(c5)OCO6)CC4)ncnc3c2c1 | 9.26% | –
2 | ClC(=Nc1cccc2ccccc12)N(c1ccccc1)c1ccccc1 | 7.48% | –
3 | COc1ccc(C(=O)CCN(C)C)c2ccccc12 | 15.7% | –
4 | CCOC(=O)CCc1c(C)c(C#N)c2[nH]c3ccccc3n2c1=O | 16.7% | –
5 | COc1ccc(C[C@@H]2C(=O)N[C@H](C)C(=O)N(C)[C@@H]3Cc4ccc(cc4)Oc4cc(ccc4O)C[C@H](C(=O)N[C@@H](C)C(=O)N[C@H](C)C(=O)N2C)N(C)C3=O)cc1 | 10.4% | –
6 | CC(=O)Oc1ccc(C(c2ccc(OC(C)=O)cc2)c2ccccn2)cc1 | 10.2% | –
7 | O=C(O)c1c(Br)c(Br)c(Br)c(Br)c1C1c2ccc(O)cc2Oc2cc(O)ccc21 | 8.49% | –
8 | CC(C)(C)c1nnc2sc(SCC(=O)c3ccccc3)nn2c1=O | 13.9% | –
9 | O=C(Oc1oc(-c2ccco2)nc1C=Nc1ccccc1)c1ccoc1 | 3.7% | –
10 | CC1(C)Cc2c(C#N)c(NCCc3ccccc3)nc(-c3ccco3)c2CO1 | – | 5.01 µM (active)
11 | CCCCSc1nc(N)c(C#N)c(-c2cccs2)c1C#N | 38% | –
12 | CCSc1nc(N)c(C#N)c(-c2ccccc2Cl)c1C#N | 13.9% | –
13 | O=C1Nc2ccc(I)cc2/C1=C/c1cc(Br)c(O)c(Br)c1 | 17% | –
14 | O=C(O)CCc1c2ccc(=O)c(O)c-2oc2c(O)c(O)ccc12 | -1.89% | –
15 | COc1cc(-c2nn3c(COc4ccccc4)nnc3s2)cc(OC)c1OC | 8.33% | –
16 | OC[C@@H]1O[C@@H](n2cnc3c(SCc4ccccc4)ncnc32)[C@@H](O)[C@H]1O | 0.926% | –
17 | Cc1ccc(S(=O)(=O)N2CCN(c3nc(C(C)C)c4c(c3C#N)CC(C)(C)OC4)CC2)cc1 | 10.2% | –
18 | CCC(=O)Oc1oc(-c2ccccc2)nc1C=Nc1ccccc1OC | 17.6% | –
19 | CC(C)N1CC=C2C(C#N)=C(N)C(C#N)(C#N)C(c3ccccc3)C2C1 (stereo not given) | – | 5.01 µM (active)
20 | Cc1ccc(CNC(=O)c2cc3c(=O)n4ccccc4nc3n(CC3CCCO3)c2=N)cc1 (stereo not given) | – | 10 µM (active)

Row | SMILES | activity (fluorescence increase) | Potency
21 | COc1ccc(-c2nn3c(COc4ccccc4)nnc3s2)cc1OC | 10.2% | –
22 | NS(=O)(=O)c1ccc(N=Nc2cc3ccccc3c(C(=O)O)c2O)cc1 | 4.72% | –
23 | Clc1ccc(-c2nnc3sc(Cc4cccs4)nn23)cc1 | 4.63% | –
24 | CC(C)(C)C1CCC2(CC1)C(C#N)=C(SCC(=O)Nc1ccccc1)NC(=O)C2C#N (stereo not given) | 24.1% | –
25 | ClC(Br)=C(n1cnc2ccccc21)n1cnc2ccccc21 | 11.1% | –
26 | CCOC(=O)CSc1nnc2n(Cc3ccccc3)c(=O)c3c4c(sc3n12)CCC4 | 16.7% | –
27 | O=c1c(O)c(-c2ccc(O)c(O)c2)oc2cc(O)cc(O)c12 | 15.9% | –
28 | CCNC(=O)c1cc2c(=O)n3cccc(C)c3nc2n(CCc2ccccc2)c1=N | – | 12.6 µM (active)
29 | CCCCc1nc(NCCNC(=O)c2ccco2)c(C#N)c2c1CSC(C)(C)C2 | 25.9% | –
30 | COc1ccc2c(c1)c1c(C)c3cnccc3c(C)c1n2CCCN | – | 31.6 µM (active)
31 | Cc1ccc(S(=O)(=O)N2CCN(c3nc(C)c4c(c3C#N)CC(C)(C)OC4)CC2)cc1 | 22.2% | –
32 | Fc1ccc2[nH]c3c(N4CCN(Cc5ccc6c(c5)OCO6)CC4)ncnc3c2c1 | 12% | –
33 | Cn1c(N2CCN(c3ccccn3)CC2)nc2c1c(=O)n(Cc1ccc(Cl)cc1)c(=O)n2C | 13.9% | –
34 | CN(C)S(=O)(=O)c1ccc2c(c1)/C(=C/c1cc3c([nH]1)CCCC3)C(=O)N2 | 1.89% | –
35 | Cc1cc(=O)oc2c(CN3CCCCC3)c(O)c(Cl)cc12 | – | 10 µM (active)
36 | CC[C@@H]1CN2CCc3cc(OC)c(OC)cc3[C@H]2C[C@@H]1C[C@@H]1NCCc2cc(OC)c(OC)cc21 | 9.35% | –
37 | CN(C)CCCN=c1c2ccccc2n(C)c2[nH]c(=O)n(C)c(=O)c12 | 8.49% | –
38 | Nc1ncnc2c1ncn2[C@@H]1O[C@H](CO)[C@@H](O)[C@H]1O | 1.85% | –
39 | CC[C@@H]1CN2CCc3cc(OC)c(OC)cc3[C@H]2C[C@@H]1C[C@H]1NCCc2cc(OC)c(OC)cc21 | 7.48% | –
40 | Cn1c(N2CCOCC2)nc2c1c(=O)n(Cc1ccc(Cl)c(Cl)c1)c(=O)n2C | 13% | –

— PubChem BioAssay AID934 (National Center for Advancing Translational Sciences (NCATS), 2007)
